Screening results deposited in PubChem by several laboratories.
In the library only some 2.6% were active in any assay of this set; here they are far more common.
EWS-Fli block: blocks EWS/Fli oncoprotein-driven transcription; A673 NR0B1-luciferase reporter, viability-normalised; inhibition, % at 12.6 µM; 0.67% of 350,000 active;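 active means mean inhibition of at least 50% after viability correction, with every replicate also passing that limit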;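 further: firefly luciferase signal divided by Alamar Blue viability fluorescence both relative to DMSO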
TWEAK Fn14 block: TWEAK-Fn14 signaling inhibition. TWEAK-stimulated Fn14 reporter cells, luciferase luminescence, 8 h. inhibition, % at 10 µM. 2% of 360,000 active. AID 1159606; in the data active means inhibition above about 50%
LGR2 inh: inhibitors of bursicon-induced Drosophila LGR2 receptor cAMP signaling | HEK293 LGR2, CRE-luciferase, bursicon-stimulated, 4 h | inhibition, % at 9.99 µM | 0.35% of 380,000 active | AID 720647;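 active means drop in luminescence signal, shown as inhibition above about 50% in the replicate tests, limit read from the data, passing the limit was not always enough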;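 further: agonist challenge used bursicon conditioned medium at about half maximal strength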
CF NFkB block: blocks PAF-induced NF-kB reporter in cystic fibrosis cells; KKLEB NF-kB-GFP reporter, GFP fluorescence overnight; 0.86% of 360,000 active; inhibition, % at 5 µM;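 active means at least 50% inhibition at 5 µM, scaled per plate between neutral and stimulator controls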;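 further: PAF is a Pseudomonas aeruginosa culture filtrate used as stimulus; plate controls were PAF-stimulated DMSO wells for no effect and unstimulated DMSO wells for full effect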
KKLEB cytotox: CF airway cell cytotoxicity counter-screen | KKLEB CF airway cells viability, ATPlite luminescence, overnight; active compounds read low; cells stimulated with P. aeruginosa culture filtrate | activity change (cytotoxicity), % at 5 µM | 0.36% of 360,000 active | AID 602141;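 active means corrected activity change at or below -50% at 5 µM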
TROY NFkB inh: blocks TROY-dependent signaling in reporter cells. 0.98% of 360,000 active. Q293 LMP1-TROYcd NF-kB luciferase reporter, 4 h. inhibition, % at 10 µM;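 active means compounds whose plate-normalised and pattern-corrected inhibition of the luciferase reporter signal at the single screening dose is 50% or more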
DNA binder FP: binds DNA displacing acridine orange; salmon sperm DNA acridine orange fluorescence polarization; AID 720586; 2% of 640 active; shares compounds with EWS-Fli block; AC35, µM (top dose mostly 68 µM), inactives show top-dose activity change, negative = DNA binding;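 active means fitted curve reaches a 35% signal fall AC35 below twice the sample's top valid tested dose, actives reach about 48 µM in these data; inactive means the rest, including activity in the rising direction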;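 further: lower polarization ratio signals compound binding to DNA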
* = called active by the depositor; . = no result given; ! = repeats disagree.

SMILES | EWS-Fli block | TWEAK Fn14 block | LGR2 inh | CF NFkB block | KKLEB cytotox | TROY NFkB inh | DNA binder FP
O=C(C[C@@H]1CC[C@H]2[C@@H](COC[C@H](O)CN2C(=O)Nc2ccc(C(F)(F)F)cc2)O1)NCC1CC1 | -6 | . | 0 | . | . | . | .
CN(Cc1ccccc1)C(=O)CN1C(=O)c2ccccc2S1(=O)=O | -6 | -6 | -28 | -4 | 16 | -22 | .
O=C(CN1CCOCC1)N1CC2(C1)[C@@H](c1ccccc1)[C@H](CO)N2Cc1cccc(F)c1 | -3 | . | 13 | . | . | . | .
COc1cccc(CN2CCC2(C)C(=O)Nc2cccc3cccnc23)c1F (stereo unspecified) | 59* | 1 | 16 | 31 | -3 | 16 | -8%
O=C(OCc1nnc(-c2ccccc2)o1)c1cc2ccccc2cc1O | -14 | -6 | -7 | -7 | 9 | -12 | .
O=C(Nc1ccc2c(c1)[C@@H]1C[C@H](CC(=O)N3CCCCC3)O[C@@H](CO)[C@@H]1O2)C1CCOCC1 | 3 | . | 2 | . | . | . | .
CNC[C@@H]1Oc2ccc(NC(=O)NC(C)C)cc2C(=O)N([C@@H](C)CO)C[C@@H]1C | 3 | . | 9 | . | . | . | .
CCOc1ccc(-c2cc(CCCC(=O)N3CCN(c4ccc(OC)cc4)CC3)no2)cc1 | 60* | 42 | -24 | 22 | 8 | 20 | -8%
Cc1ccc(S(=O)(=O)Nc2ccc3c(c2)C(=O)N([C@H](C)CO)C[C@@H](C)[C@@H](CN(C)Cc2ccc(C(=O)Nc4ccccc4N)cc2)O3)cc1 | 51* | . | 7 | . | . | . | -10%
COc1ccccc1C(CCNCc1ccc(N(C)C)cc1)c1ccc(OC(C)C)cc1 (stereo unspecified) | 60* | -14 | 36 | 0 | -1 | 7 | 5%
O=C1c2ccccc2C(=O)c2cc(N3CCCCC3)ccc21 | 83* | 101* | 97* | -123 | -63* | 83* | -10%
O=C(NCC[C@H]1CC[C@@H](NC(=O)c2cnccn2)[C@H](CO)O1)c1ccc2c(c1)OCO2 | 6 | . | 2 | . | . | . | .
COc1ccc(CCNc2ccc(C(=O)O)cc2[N+](=O)[O-])cc1OC | -3 | 9 | -12 | 0 | -3 | -14 | .
Cc1[nH]n(-c2cccc(Cl)c2)c(=O)c1C=NCc1ccco1 | -81 | -14 | -64 | -9 | 7 | -17 | .
C[C@@H]1CN([C@@H](C)CO)C(=O)c2cc(NC(=O)Nc3ccccc3)ccc2O[C@@H]1CN(C)Cc1ccc(C(=O)Nc2ccccc2N)cc1 | 58* | . | 8 | . | . | . | 5%
O=C1O[C@@H](c2ccccc2)[C@@H](c2ccccc2)N2[C@@H](c3ccc(OCCO)cc3)[C@]3(C(=O)Nc4ccc(C#CC5=CCCCC5)cc43)[C@@H](C(=O)N3CCCCCCC3)[C@H]12 | -6 | . | . | . | . | . | .
COC(=O)Cc1ccc(NC(=O)c2ccc(C(C)(C)C)cc2)cc1 | . | 45 | . | 5 | -8 | 19 | .
Cc1cc(Cl)cc2sc(NC(=O)c3ccco3)nc12 | . | 6 | . | -21 | 17 | -56 | .
C[C@@H]1CN([C@@H](C)CO)C(=O)c2cccc(N(C)C)c2O[C@@H]1CN(C)Cc1ccccc1 | -2 | . | -2 | . | . | . | .
O=C(c1ccc(F)cc1)N1CCCCN2[C@@H](CO)[C@@H](c3ccc(-c4ccccc4)cc3)[C@@H]2C1 | 2 | . | 15 | . | . | . | .
O=C(C[C@@H]1C=C[C@H](NC(=O)C2CCOCC2)[C@H](CO)O1)Nc1ccccc1 | -1 | . | 17 | . | . | . | .
CO[C@H]1CN(C)C(=O)c2cc(NS(=O)(=O)c3cccc(F)c3)ccc2OC[C@H](C)N(C(=O)Cc2cccnc2)C[C@H]1C | 2 | . | -16 | . | . | . | .
COc1ccc(C(CCNCc2ccc(OC(C)C)cc2)C(C)C)cc1 (stereo unspecified) | 70* | -6 | 15 | 2 | -10 | -21 | -9%
CCN(CC)S(=O)(=O)c1cccc(NC(=O)C(=O)c2c(-c3ccccc3)cc3ccccn23)c1 | . | 39 | . | 9 | 0 | 19 | .
C[C@H]1CN([C@@H](C)CO)S(=O)(=O)c2ccc(Br)cc2O[C@@H]1CN(C)C(=O)CN(C)C | -2 | . | 4 | . | . | . | .
SMILES | EWS-Fli block | TWEAK Fn14 block | LGR2 inh | CF NFkB block | KKLEB cytotox | TROY NFkB inh | DNA binder FP
CC1(C)Cc2[nH]c(=O)c(C#N)cc2CS1 | . | -5 | . | 1 | 2 | 8 | .
C[C@@H]1CCCCO[C@@H](CN(C)C(=O)Nc2ccc(F)cc2)[C@@H](C)CN([C@@H](C)CO)C(=O)c2cc(NC(=O)CCCN(C)C)ccc2O1 | -10 | . | -4 | . | . | . | .
CCOC(=O)c1c(C)[nH]c(C(=O)NNC(=O)c2ccccc2F)c1C | -64 | 26 | -22 | 20 | -5 | -17 | .
Oc1ccc(C[C@H]2CNC(=S)N2C[C@H]2CCCN2C[C@H](Cc2ccccc2)N2C[C@H](Cc3ccc(O)cc3)N(CC3CCCCCC3)C2=S)cc1 | 18 | 19 | -29 | 45 | -21 | -24 | .
COc1ccc(NC(=O)CN(C)C(=O)c2cccc(S(=O)(=O)N3CCN(Cc4ccccc4)CC3)c2)cc1 | . | 31 | . | -16 | 3 | 7 | .
C[C@@H]1CN([C@H](C)CO)C(=O)c2cc(NS(=O)(=O)c3ccc(Cl)cc3)ccc2O[C@@H]1CN(C)Cc1ccc(Cl)c(Cl)c1 | 53* | . | 14 | . | . | . | 0%
COC(=O)Cc1ccc(NC(=O)c2ccccc2Cl)cc1 | 66* | 19 | -26 | 6 | 16 | -19 | -11%
Cc1ccc(C(=O)CN2C(=O)c3ccccc3S2(=O)=O)cc1 | 77* | 99* | 95* | -8 | 3 | 83* | 3%
Cc1noc(C)c1S(=O)(=O)Nc1ccc2c(c1)C(=O)N([C@H](C)CO)C[C@H](C)[C@@H](CN(C)C(=O)CCCN(C)C)OCCCC[C@H](C)O2 | 0 | . | -19 | . | . | . | .
O=C(CCCN1C(=O)/C(=C/c2ccccc2Cl)SC1=S)NNC(=O)c1ccc(Cl)cc1Cl | 72* | 17 | 16 | 3 | -8 | 37 | 4%
CC1(C)N=C(N)N=C(N)N1c1ccc(OCCCOc2ccccc2)c(Cl)c1 | 59* | 87* | -2 | 9 | -7 | 6 | -3%
Brc1ccc(CSc2nnc(-c3ccco3)o2)cc1 | 82* | -17 | -26 | -13 | 5 | -89 | -3%
CC(=O)c1ccc(NC(=O)c2noc3c2CCC3)cc1 | 60* | 94* | 64* | -38 | 30 | 54* | -6%
Cc1ccccc1S(=O)(=O)NCC[C@@H]1CC[C@@H](NC(=O)Nc2cccc(Cl)c2)[C@@H](CO)O1 | 1 | . | 16 | . | . | . | .
COc1ccc(C(=O)NCCNc2ccccc2[N+](=O)[O-])cc1 | -85 | 4 | -40 | -3 | 13 | -30 | .
O=c1ccc2[n+]([O-])c3ccc(O)cc3oc-2c1 | 57* | -1 | 17 | 14 | 11 | 6 | 14µM*
COC(=O)C[C@@H]1CC[C@@H]2[C@H](COc3ccc(NC(=O)c4ccccc4)cc3C(=O)N2C)O1 | 58* | . | 1 | . | . | . | -6%
Cc1ccsc1C(=O)OCC(=O)c1cc(C)n(C)c1C | 63* | 84* | 71* | -6 | 4 | 12 | -11%
